Results taken from PubChem BioAssay AID1063 (University of Pittsburgh Molecular Library Screening Center, 2008).
In all, about 200,000 compounds went through this assay and about 18,000 (9%) were called active. For the sample, actives were picked, then their nearest neighbours and some compounds at random. Values without a mark were called inactive. No stated cut-off is given here; in the data, active means inhibition above about 50%; inactive means the rest.

Assay: antileishmanial activity against promastigotes – primary screen (AID 1063);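 further: promastigotes grown with compound for 44 hours at 28 °C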
Details: Leishmania major promastigotes, resazurin fluorescence viability; at 10 µM; active compounds read high

SMILES | inhibition
O=C(Nc1ccc(Br)cn1)c1ccc([N+](=O)[O-])cc1Cl | 13.7%
CCCCC(=O)Nc1ccc2c(c1)OCCO2 | 1.71%
O=C(Cc1ccc(F)cc1)N/N=C/c1ccc2c(c1)OCO2 | -2.74%
Cc1cccc(CC(=O)N2CCN=C2SCc2ccc([N+](=O)[O-])cc2)c1 | 88.4% (active)
O=C(CO/N=C/c1ccccc1OC(F)F)NC1CCCC1 | 9.48%
N=C1C(c2nc3ccccc3[nH]2)=C(O)CN1NC(=O)c1c[nH]c2ccccc12 | -3.91%
Cc1ccc2[nH]c(=O)c(CN(CCCN(C)C)C(=O)Nc3cccc(Cl)c3)cc2c1 | 93.2% (active)
Cc1cc(NC(=O)CSc2nnc(Nc3ccccc3F)s2)no1 | 0.51%
Cc1cc(N2CCOCC2)nc2ccc(NC(=S)N3CCN(Cc4ccccc4)CC3)cc12 | 36.5%
COc1cccc(/C=C/c2ccc3ccccc3n2)c1OC(C)=O | 75.8% (active)
COc1ccc(/C=C/C(=O)N2CCCC2)cc1OC | -1.79%
O=C(NCCOc1ccccc1)c1ccccc1 | -1.77%
Cc1cc(/C=C2\SC(=Nc3ccc(N4CCOCC4)cc3)N(C)C2=O)c(C)n1-c1cccnc1 | 0.4%
O=S(=O)(c1ccccc1)N(CC(O)CN1CCCCC1)c1ccccc1 (stereo not drawn) | 45%
CCn1nc(C)cc1C(=O)N1CCCC(C(=O)c2cccc(OC)c2)C1 (stereo not drawn) | -7.56%
Brc1ccc(OCCn2ccnc2)cc1 | 9.23%
Cc1ccc(C)c(S(=O)(=O)N2CCN(CC(=O)Nc3ccc([N+](=O)[O-])cc3)CC2)c1 | 26.5%
Cc1ccccc1NC(=O)CNc1ccccc1N1CCCCC1 | 21.9%
CC(C)CC(CC(C)C)=NNC(=O)c1ccc(CSc2nncn2C)cc1 | -4.77%
CC(=O)c1c(C)[nH]c(C(=O)Nc2cc(S(=O)(=O)N(C)C)ccc2C)c1C | -6.9%
CCOc1ccc(CN(Cc2ccco2)C(c2cccs2)c2nnnn2C(C)(C)C)cc1 (stereo not drawn) | 73% (active)
CC(C)NC(=O)/C(C#N)=C\c1ccc(N(C)C)c(Br)c1 | 64.6% (active)
O=C(Cc1ccccc1)NNC(=O)C1CCN(c2ncccn2)CC1 | -9.12%
C/C(N)=C(/C#N)C(=O)COC(=O)CNS(=O)(=O)c1ccc(C)cc1 | -2.53%

SMILES | inhibition
O=C(CCC(=O)Nc1ccccc1)N/N=C/c1ccccc1F | 0.99%
CCN1CN(Cc2ccccc2)CNC1=S | -5.52%
Cc1ccc(S(=O)(=O)N2CC(=O)Nc3ccccc32)cc1C | 3.05%
COCc1[nH]nc2c1C(C1C=CCCC1)C(C#N)=C(N)O2 (stereo not drawn) | 45.2%
O=C(CSc1ccc(/C=N/NC(=O)c2cccc(F)c2)o1)Nc1ccccc1 | -5.63%
CC(C)(C)NC(=O)NC(=O)COC(=O)C1(C)CC1(Cl)Cl (stereo not drawn) | 0.27%
Cc1ccccc1NC(=O)Cn1c(=O)n(CC2CCCO2)c(=O)c2ccccc21 (stereo not drawn) | -7.76%
CC(C)C(=O)Nc1cccc(NC(=S)NC(=O)C(c2ccccc2)c2ccccc2)c1 | 100% (active)
COc1ccccc1CNCc1cccs1 | 7.82%
CC(C)=CCN1CCN(Cc2ccc(Oc3ncccn3)cc2)CC1CCO (stereo not drawn) | -0.29%
CN(C)/C=C(/C(=O)c1ccc(F)cc1)S(=O)(=O)c1ccc(F)cc1 | -1.08%
Cc1ccccc1OCC(O)CN1CCN(c2ccccn2)CC1 (stereo not drawn) | 3.89%
CC(C)C(=O)Nc1oc(-c2ccccc2)cc1C#N | 0.64%
O=C(Nc1cccc(Cl)c1N1CCOCC1)c1ccc2c(c1)OCCO2 | 11.1%
O=C(O)Cc1sc(-c2ccccc2)nc1-c1cccs1 | -7.68%
CCCCSc1nc2ccccc2[nH]1 | -4.2%
Cn1cnnc1SCC(=O)NNC(=O)COc1ccc(Br)cc1 | -4.37%
O=C(C(Cl)Cl)N1CCN(c2ccccn2)CC1 | 64.4% (active)
Cn1nnnc1NCc1ccc(Cl)c(Cl)c1 | 6.1%
Cc1nnc(SCc2ccc(C(=O)c3ccc(Cl)cc3)o2)n1-c1ccccc1 | 98.6% (active)
Cc1ccc(-c2nn(-c3ccccc3)cc2CN(Cc2ccccc2)C(=O)CCC(=O)O)o1 | -2.65%
CCOC(=O)C/C(C)=N\Nc1ccc([N+](=O)[O-])cc1[N+](=O)[O-] | 2.68%
O=C1N/C(=N\N=C\c2ccco2)SC1Cc1ccc(F)cc1 (stereo not drawn) | -16.9%
CC1CN(CCCOc2ccccc2-c2ccccc2)CC(C)O1 (stereo not drawn) | 88.7% (active)
